Inconclusive results are not listed. Calls of active or inactive are those of the source. No rule for the calls is given here.

This test in a line: caspase 3/7 activation in HT29 HRAS cells, mechanism study for HRAS target identification, cell-based, caspase 3/7 luminescence, multiple timepoints, dry powder (AID 652070). The note with it: apoptosis; max activity: measured here: third timepoint caspase 3/7, at 0.068 µM, stronger effect = higher value unless noted; series mostly up to 35 µM; caspase 3/7 activation: at the top concentration.
Regarding `O=C(NCCOCCOCCOc1ccc(N(C(=O)CCl)C(C(=O)NCCc2ccccc2)c2cccs2)cc1Cl)c1ccc(COC2C#CCCCCC2)cc1` (configuration not stated), the “caspase 3/7 activation” value was 25.4% (inactive) and the max activity worked out at 24.4%.
Turning to `CO[C@H]1C[C@@H]2CC[C@@H](C)[C@@](O)(O2)C(=O)C(=O)N2CCCC[C@H]2C(=O)O[C@H]([C@H](C)C[C@@H]2CC[C@@H](O)[C@H](OC)C2)CC(=O)[C@H](C)/C=C(\C)[C@@H](O)[C@@H](OC)C(=O)[C@H](C)C[C@H](C)/C=C/C=C/C=C/1C`, the max activity is 31.1% [measured here: third timepoint caspase 3/7, at 35 µM, stronger effect = higher value] and the “caspase 3/7 activation” value is 6.78% (inactive).
As to `COc1ccc(N(C(=O)CCl)C(C(=O)NCCc2ccccc2)c2cccs2)cc1Cl` (configuration not stated), the “caspase 3/7 activation” value was -32.2% (inactive) and the max activity was 22.2% [measured here: third timepoint caspase 3/7, at 8 µM, stronger effect = higher value].
`CCC(=O)N(c1ccc(OC)c(Cl)c1)C(C(=O)NCCc1ccccc1)c1cccs1` (configuration not stated): the “caspase 3/7 activation” value is 26% (inactive) and the max activity turned out to be 17.8%.
`Cc1onc(C(=O)N2CCN(C(c3ccc(Cl)cc3)c3ccc(OCCOCCOCCNC(=O)OC(C)(C)C)cc3)CC2)c1[N+](=O)[O-]` (configuration not stated): the max activity was 22.2% [measured here: third timepoint caspase 3/7, at 0.0001 µM, stronger effect = higher value] and the “caspase 3/7 activation” value is 19% (inactive).
`Cc1onc(C(=O)N2CCN(C(c3ccc(Cl)cc3)c3ccc(Cl)cc3)CC2)c1[N+](=O)[O-]`: the “caspase 3/7 activation” value was 21% (inactive) and the max activity was 13.3% [measured here: third timepoint caspase 3/7, at 0.0001 µM, stronger effect = higher value].

These data come from PubChem BioAssay AID652070 (Broad Institute, 2013).
